Tau FP inhib – qHTS for Inhibitors of Tau Fibril Formation, Fluorescence Polarization; Microtubule-associated protein tau (Homo sapiens), P10636; Potency, µM (highest dose often 57.7 µM), for the others: at the highest dose activity, negative = inhibition, most hits filed as inhibitors; 280,000 tested, 0.39% active; K18 P301L tau heparin fibrillization, Alexa594 FP, 6 h; AID 1468, 2008; note: potency is the fitted concentration of half-maximal effect; nearly all actives have a fitted effect of over 55% in size
Target sequence (P10636 561-689 P618L limits assumed): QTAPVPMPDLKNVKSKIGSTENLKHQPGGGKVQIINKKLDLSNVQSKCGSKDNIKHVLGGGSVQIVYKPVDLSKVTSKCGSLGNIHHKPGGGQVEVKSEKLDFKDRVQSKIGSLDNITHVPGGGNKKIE
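Compound effects on tau fibrillization are measured by Alexa 594 fluorescence polarization (ex 555, em 632 nm). K18 P301L tau is used at 15 uM with 0.24 uM labeled tracer, and 20 uM heparin induces aggregation over 6 hr at 37 C.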
Tau ThT inhib – qHTS for Inhibitors of Tau Fibril Formation, Thioflavin T Binding. AID 1460, 2008. Potency, µM (top dose mostly 57.4 µM), for the others: at the highest dose activity, negative = inhibition, actives largely listed as inhibitors. Microtubule-associated protein tau (Homo sapiens), P10636. recombinant tau K18 P301L, heparin-induced fibrillization, ThT fluorescence. 270,000 tested, 2.1% active; note: potency is the fitted concentration of half-maximal effect; nearly all actives have a fitted effect of over 55% in size
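Fibril formation assay: tau K18 P301L at 15 uM with trace Alexa 594 label, heparin inducer 20 uM, pH 7 sodium acetate buffer, 37 C for 6 hr; endpoint ThT signal.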
Tau fluor cs – Counterscreen qHTS for Inhibitors of Tau Fibril Formation, Fluorescence Polarization; 280,000 tested, 0.93% active; AID 1463, 2008; Potency, µM (titrated, usually from 57.7 µM), without a hit: at the top dose activity change, negative = decrease; tau K18 P301L (four-repeat tau fragment) Alexa594 fluorescence, heparin fibrillization; note: potency is the fitted concentration of half-maximal effect; nearly all actives have a fitted effect of over 55% in size
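Human K18 P301L tau (15 uM unlabeled plus 0.24 uM Alexa 594-labeled, final) in 100 mM sodium acetate pH 7 was mixed with compound and 20 uM heparin and incubated 6 hr at 37 C.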
FBPA coupling cs – qHTS Assay for Inhibitors of Fructose-1,6-bisphosphate Aldolase from Giardia Lamblia: Coupling assay counterscreen. coupling enzyme system counterscreen, AmpLite Red fluorescence. activity change, negative = inhibition, % at 58.2 µM, hits read low. 290,000 tested, 0.67% active; in the data active = activity change below about -30%
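Fluorescence at 525 nm excitation and 598 nm emission measured inhibition of the coupled detection system without aldolase. Compounds (at 57.5 uM final) were preincubated 10 min at room temperature with coupling enzyme reagent before a 20 min substrate/AmpLite Red step.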
Sfp PPTase inh – qHTS Assay for Inhibitors of Bacillus subtilis Sfp phosphopantetheinyl transferase (PPTase); 4'-phosphopantetheinyl transferase ffp (Bacillus subtilis), Q9F4F7; Biochemical Sfp PPTase activity, qHTS; Potency, µM, for inactives: largest response in the series, negative = inhibition, actives largely listed as inhibitors; 310,000 tested, 3.5% active; AID 1490, 2009;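 note: the enzyme is Sfp with the accession as filed and its product quenches rhodamine fluorescence; potency is the fitted concentration of half-maximal effect; 0% = enzyme reaction without inhibitor and -100% = no enzyme wells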
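With Hepes-Na pH 7.6 buffer containing 10 mM MgCl2, Sfp (15 nM) modified BHQ-2-YbbR (12.5 uM) using rhodamine-CoA (5 uM). Two reads 30 minutes apart at 525/598 nm yielded each well's rate.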
The depositor's hits bear a star; [ ] = another dose, or the depositor's remark. The list is not random: actives were taken first. Their share in the collection is about 5.2%. Unless noted, calls come from the whole dose curve; as a rule, active = well fitted curve in the direction sought with a large enough effect; inconclusive = small, poorly fitted or top-dose-only effect, or another doubt; inactive = no such curve, though single readings can be large; an effect the other way counts as inactive or inconclusive. Unless noted, % is set by controls: 0 for no effect and ±100 for the full control effect.

What do the screens show for `CC1CCc2c(sc(NC(=O)C3c4ccccc4Oc4ccccc43)c2C(=O)OC(C)C)C1` (stereo not drawn)?
Tau FP inhib: 3.3%; Tau ThT inhib: -0.7%; Tau fluor cs: -3.9%

Results for CC(C)c1c(O)c(-c2cc3c(c(C(C)C)c2O)CCC2C(C)(C)CCC[C@@]32C)cc2c1CCC1C(C)(C)CCC[C@@]21C (stereo partly drawn) ?
Tau FP inhib: -17.1%; Tau ThT inhib: -2.6%; Tau fluor cs: -13.1%; FBPA coupling cs: 13.2; Sfp PPTase inh: -1.1%

What do the screens show for `COC(=O)C1=C(C)NC(=O)/C1=C\c1cc(C)n(-c2cccc(C)c2)c1C`?
Tau FP inhib: 3.2%; Tau ThT inhib: 25.1µM*; Tau fluor cs: inconclusive; FBPA coupling cs: -11.2; Sfp PPTase inh: inconclusive

What do the screens show for `CCC(=O)N1CCc2cc(S(=O)(=O)CCC(=O)Nc3ccc(OC(F)(F)F)cc3)ccc21`?
Tau FP inhib: -18.0%; Tau ThT inhib: -10.5%; Tau fluor cs: -14.7%

What do the screens show for `N#C/C(=C\Nc1ccc2cn[nH]c2c1)c1nc(-c2ccc(Cl)cc2)cs1`?
Tau FP inhib: -16.9%; Tau ThT inhib: inconclusive; Tau fluor cs: inconclusive; FBPA coupling cs: -35.2*; Sfp PPTase inh: 56.2µM*

Results for CC(C)C(=O)NNc1nc2ccccc2s1 ?
Tau FP inhib: 5.9%; Tau ThT inhib: -9.6%; Tau fluor cs: -3.8%; FBPA coupling cs: 1.1; Sfp PPTase inh: 19.5%

What do the screens show for `Cc1cc(C)c2nc(-c3ccccn3)cc(C(=O)NCc3ccco3)c2c1`?
Tau FP inhib: inconclusive; Tau ThT inhib: inconclusive; Tau fluor cs: -9.6%; FBPA coupling cs: 0.9; Sfp PPTase inh: 56.2µM*

Results for Cc1cc(-c2ccc(C)c(S(=O)(=O)NC3CCCCC3)c2)on1 ?
Tau FP inhib: -4.9%; Tau ThT inhib: 6.9%; Tau fluor cs: -13.0%

How did CC(c1ccccc1)C1CC(=O)N(Cc2ccco2)C1=O (stereo not drawn) do in these assays?
Tau FP inhib: -9.8%; Tau ThT inhib: -17.9%; Tau fluor cs: -5.9%; FBPA coupling cs: 0.8; Sfp PPTase inh: 22.4µM*

Results for Cc1c(/C=N/Nc2nc3ccccc3[nH]2)c2ccccc2n1C ?
Tau FP inhib: 17.6%; Tau fluor cs: 14.1µM*[quencher]; FBPA coupling cs: -3.5; Sfp PPTase inh: inconclusive

How did C/C(=C(/CCO)SS/C(CCO)=C(\C)N(C=O)Cc1cnc(C)nc1N)N(C=O)Cc1cnc(C)nc1N do in these assays?
Sfp PPTase inh: -3.8%

Results for O=C1/C(=C/c2ccncc2)SC(=S)N1N1CCOCC1 ?
Tau FP inhib: inconclusive; Tau ThT inhib: inconclusive; Tau fluor cs: -12.9%; FBPA coupling cs: -7.8; Sfp PPTase inh: 56.2µM*

What do the screens show for `CC(C)c1ccc(-c2nc(N3CCCCC3)[nH]c(=O)c2C#N)cc1`?
Tau FP inhib: 2.0%; Tau ThT inhib: 1.6%; Tau fluor cs: 5.3%; FBPA coupling cs: 3.6; Sfp PPTase inh: 8.6%

How did O=C(Nc1ccc(Br)cc1)C1CCCN1S(=O)(=O)c1ccc(F)cc1 (stereo not drawn) do in these assays?
Tau FP inhib: -4.4%; Tau ThT inhib: 10.0%; Tau fluor cs: -14.6%

What do the screens show for `CCCCOc1ccc(C(=O)Nc2ccc3c(c2)CCCN3S(=O)(=O)c2ccc(C)cc2)cc1`?
Tau FP inhib: -9.4%; Tau ThT inhib: 4.5%; Tau fluor cs: -17.2%

Results for CC1=NN(C(N)=S)C(=O)C1N=Nc1cccc2ccccc12 (stereo not drawn) ?
Tau FP inhib: -8.5%; Tau ThT inhib: 3.98µM*; Tau fluor cs: inconclusive; FBPA coupling cs: 0.4; Sfp PPTase inh: -1.2%

What do the screens show for `O=C(Nc1ccc2ccccc2c1)N1CCN(c2ncccc2C(F)(F)F)CC1`?
Tau FP inhib: -2.4%; Tau ThT inhib: -5.1%; Tau fluor cs: -6.7%; FBPA coupling cs: -50.3*; Sfp PPTase inh: 0.9%

Assay outcomes (PubChem)
